From PubChem BioAssay
This is one part of the list. A number with no mark means an inactive call. Active and inactive are the calls of the source.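 How the source made its calls: active means mean inhibition above a cutoff equal to the average over all tested compounds plus one standard deviation (cut at about 70% in these data); inactive means the rest.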

Assay: GAL4-VP16 reporter modulators, confirmation, counter-screen for NR2E3 agonist project, cell-based, luminescence, CHO-S, high throughput (AID 624379);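 further: luciferase from a UAS reporter driven by GAL4-VP16 transactivation; 0% = DMSO with VP16-transfected cells and 100% = DMSO with cells lacking VP16; higher means less reporter light so more repression of VP16 activity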
Conditions: CHO-S GAL4-VP16 luciferase reporter, at 3.98 µM, active compounds read high

Q: With `COc1ccc(S(=O)(=O)NCCCCOc2ccc(Cl)cc2)cc1` as the compound, how does the inhibition read?
A: The inhibition was 86.5% (active).

Q: Which inhibition does the source give for `CCCNc1ncnc2sc(C)c(C)c12` here?
A: Its inhibition is 29.6%.

Q: With `CSc1ncccc1C(=O)Nc1nc2ccc(F)cc2s1` as the compound, how does the inhibition read?
A: The inhibition was 25.2%.

Q: For `COc1ccc(-n2c(C)cc(C(=O)CSc3nnc(-c4cccs4)o3)c2C)cc1`, which inhibition is on record?
A: Its inhibition is 66.9%.

Q: With `Cc1ccc(CS(=O)(=O)c2ncc(Cl)c(C(=O)Nc3nnc(C)s3)n2)cc1` as the compound, how does the inhibition read?
A: Its inhibition is -7.39%.

Q: Which inhibition does the source give for `CN(C(=O)CN1CCN(c2cc(-c3ccc(OCc4ccccc4)cc3)ncn2)CC1)c1ccccc1` here?
A: Its inhibition is 52.7%.

Q: Which inhibition does the source give for `COCCNc1nc(-n2nc(C)cc2C)nc2sc3c(c12)CCCC3` here?
A: The inhibition was -32%.

Q: With `Oc1ccc(Br)cc1/C=N/Nc1ccccn1` as the compound, how does the inhibition read?
A: Its inhibition is 61%.

Q: With `CCOC(=O)N1CCN(C(=O)c2ccc(S(=O)(=O)Nc3cccc(C(F)(F)F)c3)cc2)CC1` as the compound, how does the inhibition read?
A: Its inhibition is 47.3%.

Q: For `CN(C)C(=S)N=c1ssc(=S)n1Cc1ccco1`, which inhibition is on record?
A: Its inhibition is -46.1%.

Q: Which inhibition does the source give for `OC[C@@H]1CN(Cc2ccc(-c3ccccc3)cc2)C[C@H](n2cnc3c(NC4CCCC4)ncnc32)O1` here?
A: Its inhibition is 78.4% (active).

Q: For `c1ccc(C(=NNc2nc3ccccc3s2)c2ccccn2)cc1`, which inhibition is on record?
A: Its inhibition is 11.6%.

Q: For `COc1cc(CC(=O)Nc2nc(-c3ccc(F)c(F)c3)cs2)cc(OC)c1OC`, which inhibition is on record?
A: Its inhibition is 86.9% (active).

Q: For `COc1ccc(CNc2ncnc3ccccc23)cc1`, which inhibition is on record?
A: Its inhibition is 75.7% (active).

Q: For `O=C(Nc1nnc(-c2ccccc2)o1)c1cc(-c2cccs2)nc2ccccc12`, which inhibition is on record?
A: The inhibition was 12.6%.

Q: For `Cc1ccc(OCC(=O)c2cc(C)n(Cc3ccco3)c2C)c([N+](=O)[O-])n1`, which inhibition is on record?
A: The inhibition was 52.5%.

Q: Which inhibition does the source give for `COc1ccc(CC(=O)Nc2nc(-c3ccc(F)c(F)c3)cs2)cc1OC` here?
A: Its inhibition is 81.8% (active).

Q: For `O=C(/C=C/c1ccc([N+](=O)[O-])o1)NNC(=O)c1ccc(F)cc1`, which inhibition is on record?
A: The inhibition was 18.6%.

Q: For `COc1cccc(CNS(=O)(=O)c2ccc3c(c2)CC(C)N3C(=O)C2CCC2)c1` (stereo not given), which inhibition is on record?
A: Its inhibition is 58.5%.

Q: Which inhibition does the source give for `COc1ccc(CNS(=O)(=O)c2ccc(-c3cnc(C4CC4)o3)cc2)cc1` here?
A: Its inhibition is 55.8%.

Q: With `CSc1nsc(SC)c1NC(=O)OC1CCCCC1` as the compound, how does the inhibition read?
A: Its inhibition is -17.6%.

Q: For `CCCOc1ccccc1C1CC(=O)Nc2cc3c(cc21)OCO3` (stereo not given), which inhibition is on record?
A: Its inhibition is 26.1%.

Q: With `COc1ccccc1CNc1nc(Nc2ccccc2Cl)c2sccc2n1` as the compound, how does the inhibition read?
A: The inhibition was 86.4% (active).

Q: For `Cn1nccc1C(=O)NC1CCCc2c1cnn2-c1ccccc1F` (stereo not given), which inhibition is on record?
A: The inhibition was 86.2% (active).

Q: With `Cc1cc(C(=O)NC2CCCc3c2cnn3-c2cccc(C)c2C)c(C)o1` (stereo not given) as the compound, how does the inhibition read?
A: Its inhibition is 69.9%.

Q: For `COc1ccc(C(=O)NNC(=S)NC(=O)c2ccccc2[N+](=O)[O-])cc1`, which inhibition is on record?
A: Its inhibition is -6.68%.

Q: Which inhibition does the source give for `O=S(=O)(c1cccc(Cn2nnc(-c3ccc(F)cc3)n2)c1)N1CCOCC1` here?
A: Its inhibition is 39.4%.

Q: With `COC(=O)c1sccc1NC(=O)CSc1ccccc1NS(=O)(=O)c1cc(Cl)ccc1Cl` as the compound, how does the inhibition read?
A: The inhibition was 74.7% (active).

Q: For `CCCc1cc(=O)[nH]c(SCC(=O)Nc2sc3c(c2C#N)CCCC3)n1`, which inhibition is on record?
A: The inhibition was 41.8%.

Q: Which inhibition does the source give for `CCN(CC)S(=O)(=O)c1ccc(N(C)Cc2ccc(C(F)(F)F)cc2)nc1` here?
A: Its inhibition is 41.8%.

Q: For `Cc1cccc(NS(=O)(=O)c2ccc(-c3cnc(C4CC4)o3)cc2)c1`, which inhibition is on record?
A: The inhibition was 37.9%.

Q: Which inhibition does the source give for `COc1ccc(C(=O)NC2CCCc3c2cnn3-c2cccc(C)c2C)c(OC)n1` (stereo not given) here?
A: Its inhibition is 74.1% (active).

Q: With `CCn1c(CNC(=O)c2cc(OC)c(OC)c(OC)c2)cc2cc(C)ccc21` as the compound, how does the inhibition read?
A: The inhibition was 71% (active).

Q: Which inhibition does the source give for `COc1ccccc1-n1nnnc1S(=O)(=O)Cc1ccc(Cl)cc1` here?
A: The inhibition was 19%.

Q: Which inhibition does the source give for `CCOC(=O)N1CCN(C(=O)C2CCN(c3ncnc4c3sc3cccc(F)c34)CC2)CC1` here?
A: The inhibition was 70.3%.

Q: Which inhibition does the source give for `CC(=O)c1c(C)[nH]c(C(=O)COC(=O)c2cccc(S(=O)(=O)N(C)c3ccccc3)c2)c1C` here?
A: Its inhibition is 73.4% (active).

Q: Which inhibition does the source give for `Cc1ccnc(NC(=O)C2CCN(S(=O)(=O)c3c(C)c(C)cc(C)c3C)CC2)c1` here?
A: Its inhibition is 21.8%.

Q: For `Cn1c(Cc2cccc3ccccc23)nnc1SCC(=O)N1CCN(c2cccc(Cl)c2)CC1`, which inhibition is on record?
A: The inhibition was 30.7%.

Q: With `Cc1nc2c(OCc3cccc(Cl)c3)cccn2c1N(C)CC1CC1` as the compound, how does the inhibition read?
A: Its inhibition is 19.3%.

Q: Which inhibition does the source give for `COc1cccc(CNc2nc(NCc3ccccc3OC)nc3ccsc23)c1` here?
A: Its inhibition is 61.6%.
